Results reported in PubChem BioAssay AID1345085 (National Center for Advancing Translational Sciences (NCATS), 2018).
Inconclusive results are not listed. The source made the active and inactive calls. Calls follow the shape of the dose curve; as a rule, active = well fitted cell-killing curve with a large enough effect; inconclusive = small, poorly fitted or top-dose-only effect, or effect the other way; inactive = no such curve, though single readings can be large or run the other way.

The compounds below were run on PA-1 (assay: Confirmatory qHTS for gynecologic anti-cancer compounds from libraries of approved drugs and bioactive compounds). Conditions: gynecologic cancer cell panel viability, ATPlite luminescence, 48 h; series mostly up to 57.6 µM.
In short: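 ATPlite luminescence read-out of cell viability; IC50 from 11-point 1:3 titrations, 57.5 uM to 0.977 nM, 48 h compound exposure at 37 C, 5% CO2. Cells seeded at 1,000/well 16 h before dosing.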
Also: nearly all actives have a fitted effect of over 55% in size.
Potency is read from the fitted curve at half-maximal effect.

For CC[C@H](CC#N)OC(=O)N[C@@H](C)c1cccc(NC(=O)Nc2ccc(-c3cnco3)c(OC)c2)c1, which Potency is on record?
The Potency was 217 nM (active).

COc1c(C)c2c(c(O)c1C/C=C(\C)CCC(=O)OCCN1CCOCC1)C(=O)OC2 was tested. Which Potency did it give?
The Potency was 485 nM (active).

For CN(C)CC/C=C1\c2ccccc2COc2ccccc21, which Potency is on record?
Its Potency is “inactive”.

Cc1cnc(CNC(=O)c2c(=O)c3ccc(N4CCCN(C)CC4)nc3n3c2sc2ccccc23)cn1 was tested. Which Potency did it give?
Its Potency is 1110 nM (active).

With Cc1cc(Nc2cc(N3CCN(C)CC3)nc(Sc3ccc(NC(=O)C4CC4)cc3)n2)n[nH]1 as the compound, how does the Potency read?
The Potency was 2170 nM (active).

CCn1cc(-c2ccnc3[nH]c(-c4cccc(CN(C)C)c4)cc23)c(-c2ccc(NC(=O)N(C)C)cc2)n1 was tested. Which Potency did it give?
Its Potency is 8410 nM (active).

Which Potency does the source give for Nc1ccn([C@@H]2O[C@H](CO)[C@@H](O)C2(F)F)c(=O)n1 here?
Its Potency is 61.1 nM (active).

Which Potency does the source give for Cc1cnc(Nc2ccc(F)cc2Cl)nc1-c1c[nH]c(C(=O)NC(CO)c2cccc(Cl)c2)c1 (centres undefined) here?
Its Potency is 24300 nM (active).

How did the Potency turn out when CCS(=O)(=O)c1cccc(-c2cc(C(=O)NC3CCN(C)CC3)c(C)c3[nH]c4ncc(C)cc4c23)c1 was run?
The Potency was 1060 nM (active).

With Cc1ccc(C(N)=O)cc1Nc1nccc(-c2cn(C(C)C)c3cnccc23)n1 as the compound, how does the Potency read?
The Potency was 1370 nM (active).

CC[C@@]1(O)C(=O)OCc2c1cc1n(c2=O)Cc2cc3cc(O)ccc3nc2-1 was tested. Which Potency did it give?
Its Potency is 109 nM (active).

With COc1cc2c(Nc3ccc(NC(=O)c4ccccc4)cc3)ncnc2cc1OCCCN1CCOCC1 as the compound, how does the Potency read?
Its Potency is 34300 nM (active).

For O=c1[nH]c(=O)n([C@H]2C[C@H](O)[C@@H](CO)O2)cc1C(F)(F)F, which Potency is on record?
The Potency was 1930 nM (active).

Which Potency does the source give for CNC1CCC(N(Cc2cccc(-c3ccncc3)c2)C(=O)c2sc3ccccc3c2Cl)CC1 (centres undefined) here?
The Potency was 24300 nM (active).

Cc1c(C)n(Cc2ccc(-c3ccccc3C(=O)O)cc2)c2ccc(C(=O)N[C@@H](C)c3ccc([N+](=O)[O-])cc3)cc12 was tested. Which Potency did it give?
The Potency was “inactive”.

For CCCCc1oc2ccccc2c1C(=O)c1cc(I)c(OCCN(CC)CC)c(I)c1, which Potency is on record?
Its Potency is 39800 nM (active).

How did the Potency turn out when Cc1ccc(C(=O)N(CCCN)C(c2oc3cc(Cl)ccc3c(=O)c2Cc2ccccc2)C(C)C)cc1 (centres undefined) was run?
The Potency was 13.7 nM (active).

For CO[C@@]12[C@H](COC(N)=O)C3=C(C(=O)C(C)=C(N)C3=O)N1C[C@@H]1N[C@@H]12, which Potency is on record?
The Potency was “inactive”.

How did the Potency turn out when CCCCc1nc2cc(/C=C/C(=O)NO)ccc2n1CCN(CC)CC was run?
The Potency was 385 nM (active).

CC(Oc1ccc2[nH]nc(/C=C/c3cnn(CCO)c3)c2c1)c1c(Cl)cncc1Cl (centres undefined) was tested. Which Potency did it give?
The Potency was 1930 nM (active).

CC(C)Oc1ccc(C(=O)NC(CNC(=O)CN(C)C)Cc2ccc(-c3cn4cccc(C(C)O)c4n3)cc2)cc1Cl (centres undefined) was tested. Which Potency did it give?
The Potency was 243 nM (active).

NS(=O)(=O)OC[C@@H]1C[C@@H](n2ccc3c(N[C@H]4CCc5ccccc54)ncnc32)C[C@@H]1O was tested. Which Potency did it give?
The Potency was 685 nM (active).

For CC(C)CC(=O)Nc1n[nH]c2c1CN(C(=O)C1CCN(C)CC1)C2(C)C, which Potency is on record?
Its Potency is 172 nM (active).

For CN1CCN(Cc2ccc(NC(=O)Nc3ccc(Oc4cc(NC(=O)C5CC5)ncn4)cc3)cc2C(F)(F)F)CC1, which Potency is on record?
Its Potency is 193 nM (active).

For CC(=O)O[C@H]1C(=O)[C@@]2(C)[C@H]([C@H](OC(=O)c3ccccc3)[C@]3(O)C[C@H](OC(=O)[C@H](O)[C@@H](NC(=O)c4ccccc4)c4ccccc4)C(C)=C1C3(C)C)[C@]1(OC(C)=O)CO[C@@H]1C[C@@H]2O, which Potency is on record?
The Potency was 9.2 nM (active).

Which Potency does the source give for NS(=O)(=O)c1ccc(Nc2nc(OCC3CCCCC3)c3[nH]cnc3n2)cc1 here?
The Potency was “inactive”.

Which Potency does the source give for O=c1[nH]c(=O)n([C@H]2C[C@H](O)[C@@H](CO)O2)cc1Br here?
The Potency was “inactive”.

With FC(F)(F)c1ccc(/C=C/c2nc(COc3ccc(CCCCn4ccnn4)cc3)co2)cc1 as the compound, how does the Potency read?
Its Potency is 19.3 nM (active).

How did the Potency turn out when CNCc1ccc(-c2[nH]c3cc(F)cc4c3c2CCNC4=O)cc1 was run?
The Potency was 19300 nM (active).

For C=CC(=O)Nc1cc2c(Nc3ccc(F)c(Cl)c3)ncnc2cc1OCCCN1CCOCC1, which Potency is on record?
Its Potency is 30600 nM (active).

With CN(C)C/C=C/C(=O)Nc1cc2c(Nc3ccc(F)c(Cl)c3)ncnc2cc1OC1CCOC1 (centres undefined) as the compound, how does the Potency read?
The Potency was 9680 nM (active).

With S=c1nc[nH]c2nc[nH]c12 as the compound, how does the Potency read?
The Potency was 3850 nM (active).

With CCC1C(=O)N(C)c2cnc(Nc3ccc(C(=O)NC4CCC(N5CCN(CC6CC6)CC5)CC4)cc3OC)nc2N1C(C)C (centres undefined) as the compound, how does the Potency read?
Its Potency is 76.9 nM (active).

With CNc1nccc(-c2cccnc2Oc2cc(C(=O)Nc3cccc(C(F)(F)F)c3)ccc2C)n1 as the compound, how does the Potency read?
Its Potency is 17200 nM (active).
